# Data as given in PubChem BioAssay AID588458 (Sanford-Burnham Center for Chemical Genomics, 2011).
# “And” between values parts separate entries of the source, which are not always exact repeats. Equal values may be shown once. Hit rate of the full screen: of about 360,000 compounds, about 3,000 (0.83%) were called active. This is one part of a sample in which actives are shown more often than they occur. Values without a mark were called inactive. No stated cut-off is given here; in the data, active means inhibition above about 50%; inactive means the rest.
# Target: DNA (cytosine-5)-methyltransferase 1 (Homo sapiens) (UniProt P26358)
# Sequence (P26358 504-1616 limits assumed): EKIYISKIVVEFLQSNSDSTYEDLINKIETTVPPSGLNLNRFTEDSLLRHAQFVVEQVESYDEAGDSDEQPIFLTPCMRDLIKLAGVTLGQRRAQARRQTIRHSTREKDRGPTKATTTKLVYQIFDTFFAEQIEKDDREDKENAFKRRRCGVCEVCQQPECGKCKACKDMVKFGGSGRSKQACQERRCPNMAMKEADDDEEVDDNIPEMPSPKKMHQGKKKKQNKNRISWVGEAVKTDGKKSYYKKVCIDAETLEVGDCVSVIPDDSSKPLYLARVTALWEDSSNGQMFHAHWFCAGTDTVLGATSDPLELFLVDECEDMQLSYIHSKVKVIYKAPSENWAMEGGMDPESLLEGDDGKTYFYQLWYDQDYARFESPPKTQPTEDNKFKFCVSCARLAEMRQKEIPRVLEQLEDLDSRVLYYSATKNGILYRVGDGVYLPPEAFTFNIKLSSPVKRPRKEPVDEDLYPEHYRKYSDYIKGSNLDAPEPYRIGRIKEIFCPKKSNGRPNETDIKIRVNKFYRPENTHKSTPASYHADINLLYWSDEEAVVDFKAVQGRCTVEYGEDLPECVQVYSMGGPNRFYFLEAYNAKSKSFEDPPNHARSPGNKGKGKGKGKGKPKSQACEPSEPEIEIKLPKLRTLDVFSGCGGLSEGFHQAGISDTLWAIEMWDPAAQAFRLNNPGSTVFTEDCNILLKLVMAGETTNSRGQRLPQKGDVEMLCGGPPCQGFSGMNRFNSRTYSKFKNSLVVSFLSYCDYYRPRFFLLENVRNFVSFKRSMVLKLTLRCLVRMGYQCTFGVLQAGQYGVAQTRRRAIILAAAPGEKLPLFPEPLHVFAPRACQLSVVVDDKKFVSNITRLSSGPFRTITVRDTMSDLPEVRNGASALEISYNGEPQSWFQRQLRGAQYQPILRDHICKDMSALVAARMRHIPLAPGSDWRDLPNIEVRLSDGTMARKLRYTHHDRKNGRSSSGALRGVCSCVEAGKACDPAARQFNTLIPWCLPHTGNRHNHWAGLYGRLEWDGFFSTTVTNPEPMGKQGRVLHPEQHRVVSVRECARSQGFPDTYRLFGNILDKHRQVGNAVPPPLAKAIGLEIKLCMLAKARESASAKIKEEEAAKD
# Assay: inhibition of DNA methyltransferase DNMT1 – biochemical, molecular beacon, fluorescence, HinP1I cleavage, uHTS, primary screen (AID 588458)
# Conditions: at 10 µM, active compounds read high
row,SMILES,inhibition (reported as % activation of signal)
1,Cc1ccnc(-n2c(C)cc(/C=C3\C(=O)NC(=S)N(C)C3=O)c2C)c1,5.36%
2,CCOC(=O)C(O)(c1ccc(N=Cc2ccccc2O)c(C)c1)C(F)(F)F (stereo not given),0.86%
3,COC(=O)C1=C(c2ccc(OCc3ccccc3)cc2)C[C@@H]2CC[C@H]1N2C(=O)NCc1ccc(Cl)cc1,-11.6%
4,Cc1cc(C)cc(NC(=S)NC2CC3CCCC(C2)N3Cc2cccs2)c1 (stereo not given),-3.24%
5,CCN1CCN(C(=O)Cc2coc3cc(C)cc(C)c23)CC1,2.55%
6,O=C1NC(=O)N(Cc2ccco2)C(=O)/C1=C\c1cccn1CCOc1ccccc1,52.4% (active)
7,CC1=C(C(=O)Nc2ccccc2)SCCO1,87.4% (active)
8,COc1cc(C(=O)N2Cc3ccc(Br)cc3-n3nncc3C2)cc(OC)c1OC,3.06%
9,Cc1c(C(=O)O)cccc1-n1c(C)cc(/C=C2\C(=O)NC(=O)N(c3ccc4c(c3)OCO4)C2=O)c1C,86.2% (active)
10,CC12CCC3C(CCC4CC(=O)CCC43C)C1CC(=NO)C2=O (stereo not given),0.34%
11,COC(=O)C1=C(c2c(C)noc2C)C[C@@H]2CC[C@H]1N2C(=O)NCc1ccc2c(c1)OCO2,2.7%
12,CC1CNCCN1c1ccc(Cl)cc1 (stereo not given),-33.5%
13,Oc1ccc2c3c1OC1[C@H](O)CC[C@@]4(O)[C@@H](C2)N(CC2CC2)CC[C@]314 (stereo not given in full),3.17% and 0.16%
14,COc1ccc(N2C(=O)/C(=C/c3ccco3)C(=O)NC2=S)cc1,97.9% (active)
15,CC(C)n1c(=O)c(C=Nc2ccc(Br)cc2)c(O)n(Cc2ccco2)c1=O,3.48%
16,O=C1NC(=O)N(Cc2ccco2)C(=O)/C1=C\c1ccc(-c2ccc(F)cc2)o1,79.9% (active)
17,COc1ccc(NC(=O)N2Cc3ccccc3-n3nncc3C2)cc1,7.01%
18,Cc1ccc(-c2nc3ccccc3c(=O)n2-c2ccc(Br)cn2)cc1,-0.14%
19,COC(=O)C(O)(c1ccc(NC(=O)c2ccco2)c(OC)c1)C(F)(F)F (stereo not given),2.7%
20,CC(=NC1CCN(Cc2ccccc2)CC1)c1c(O)n(C)c(=O)n(C)c1=O,2.93%
21,O=C1C2(Cl)C3(Cl)C4(Cl)C(Cl)(Cl)C5(Cl)C3(Cl)C1(Cl)C5(Cl)C24Cl (stereo not given),-6.15%
22,Fc1ccc(C2N3CCCN23)cc1 (stereo not given),0.57%
23,Cc1cc(-c2ccc(N)c(C)c2)ccc1N,-7.86%
24,CCOC(=O)c1c(-c2ccccc2)oc2ccc(OC(=O)N(C)C)cc12,-3%
25,Cc1cc(/C=C2/C(=O)NC(=O)N(Cc3ccco3)C2=O)c(C)n1-c1ccc(C(=O)O)cc1,51.8% (active)
26,Cc1ccc(-n2c(C)cc(/C=C3\C(=O)NC(=O)N(C)C3=O)c2C)cc1C,29.9%
27,N#CC1=C(N)Oc2c(c(=O)oc3ccccc23)C1c1ccccc1OC(=O)c1cccs1 (stereo not given),0.68%
28,O=P(OC1=CCCCC1)(c1ccccc1)c1ccccc1,-0.46%
29,CC1=C(C(=O)Nc2ccccc2)S(=O)(=O)CCO1,2.83%
30,Cc1cc(C=C2C(=O)NC(=O)NC2=O)c(C)n1-c1ccncc1,5.18%
